We go through 40 molecules from ChEMBL document CHEMBL3988442, “University of Dundee, Small-Polar-MMV Screening Library” (2021).

The target in the test is AMP-activated protein kinase, AMPK (Homo sapiens) (UniProt P54646+O43741+P54619+Q9UGJ0+Q9Y478+Q13131+Q9UGI9). Put plainly: AMP-dependent Kinase enzyme assay. An in vitro enzyme assay that detects ADP turnover that is directly proportional to AMPK activity. This uses naive AMPK that is activated during the assay with MK-8722. The class given is functional. Details: scale not given: direction of the effect not stated beside the values. The note with it: 30 µM.
For `O=C(NCCc1c[nH]cn1)c1ccccc1C1CCNC1` (stereo not given), the Percent Effect was -4.12%.

`CS(=O)(=O)c1ccc(CC(=O)N2CCN3CCNC(=O)C3C2)cc1` (stereo not given): the Percent Effect was -2.22%.

For `Cc1nc(CC(=O)N2CCCC[C@H](N(C)C)C2)cs1`, the Percent Effect was -2.31%.

`O=C(N[C@H]1COC[C@@H]1N1CCCC1)c1csc(-c2cccs2)n1`: the Percent Effect is 2.31%.

As for `CC(C)(C)c1cc(=O)[nH]c(C2(N)CCCCC2)n1`, the Percent Effect amounted to 2.04%.

Take `CC(C)[C@@H]1CN(C(=O)C2(c3ccccc3)CCN(C)CC2)C[C@H]1C(=O)O`: the Percent Effect came to 3.48%.

On to `CSc1nccc(N2CCC3(CCCN(CC4CC4)C3)C2)n1` (stereo not given), for which the Percent Effect amounted to 2.58%.

For `COc1ccc(NC(=O)CCN2CC=C(c3cnn(C)c3)CC2)c(C)c1`, the Percent Effect was found to be 6.63%.

`COc1ncnc(N)c1CNCCc1ccccc1`: the Percent Effect is -4.78%.

Turning to `Cc1cc(C)c2[nH]c(C)c(CC(=O)N(C)CCN(C)C)c2c1`, the Percent Effect turned out to be 3.2%.

Consider `O=C(N[C@H]1COC[C@@H]1N1CCCC1)c1csc(Cc2ccccc2)n1`, for which the Percent Effect came out at 4.04%.

With `Cc1[nH]c(=O)[nH]c(=O)c1CC(=O)N1CCCN(CC2CC2)C(C(C)C)C1` (stereo not given), the Percent Effect is 3.13%.

As for `CC(C)c1cc(N2CCCC3(CCN(C)C3)C2)ncn1` (stereo not given), the Percent Effect came to 1.53%.

Turning to `CC(C)[C@@H]1CN(C(=O)C2(c3ccccc3)CCN(C)CC2)C[C@H]1N(C)C`, the Percent Effect is -5.45%.

In the case of `COc1ccc(CC(C)Nc2cccc(F)c2)cc1` (stereo not given), the Percent Effect came to 4.95%.

For the molecule `CCN1CCN(C(=O)COc2ccc(CN(C)S(C)(=O)=O)cc2)CC1`, the Percent Effect was -0.955%.

Turning to `CCc1cccnc1NCc1cnc(N2CCOCC2)nc1`, the Percent Effect came to 22.9%.

As to `O=C(NC1CC1)[C@H]1CN(Cc2ccccc2)C[C@@H]1C(=O)c1ccccc1`, the Percent Effect amounted to 12.8%.

For `Cc1nc(C(=O)N[C@H]2COC[C@@H]2N2CCCCC2)cs1`, the Percent Effect is 4.08%.

As to `CCNC(=O)[C@@H]1CN(Cc2ccccc2)C[C@H]1C(=O)c1ccc(F)cc1`, the Percent Effect is 15.1%.

On to `COc1ccc(F)cc1C(=O)C1CCCN(Cc2cnc(C)s2)C1` (stereo not given), for which the Percent Effect is 1.8%.

Regarding `CCCc1nc(C(=O)N[C@H]2COC[C@@H]2N2CCN(C)CC2)cs1`, the Percent Effect is -1.36%.

As for `COc1ccccc1CCN(C)Cc1nc(N)nc(N(C)C)n1`, the Percent Effect was -4.89%.

Regarding `CC(C)(C)c1cc(=O)[nH]c(C2(N)CCCC2)n1`, the Percent Effect was 3.52%.

As to `O=C(O)[C@H]1CN(Cc2ccccc2)C[C@@H]1C(=O)c1ccccc1`, the Percent Effect was determined as 12.8%.

Consider `CC(C)c1cc(N2CCC3(CC2)CN(C)CCN3C)ncn1`, for which the Percent Effect was -4.27%.

In the case of `CCc1ccc2ncn(Cc3ncc[nH]3)c(=O)c2c1`, the Percent Effect worked out at 0.257%.

Consider `CC(C)c1cc(N2CCC3(CCN(C)C3)C2)ncn1` (stereo not given), for which the Percent Effect is -2.38%.

As to `O=C(N[C@H]1CN2CCC1CC2)c1cc(Cn2cnc3ccccc32)[nH]n1`, the Percent Effect was -6.79%.

`FC(F)(F)c1nc(C2CCNCC2)no1`: the Percent Effect was determined as 5.73%.

Regarding `Cc1cccc(CC(=O)N2CCCC(N(C)CCCN(C)C)C2)c1` (stereo not given), the Percent Effect stood at 6.04%.

In the case of `COc1ccc(F)cc1C(=O)C1CCCN(Cc2ccc(C)s2)C1` (stereo not given), the Percent Effect came out at 6.05%.

On to `CCc1nnc(NC(=O)CCN2CC=C(c3cnn(C)c3)CC2)s1`, for which the Percent Effect was 7.71%.

In the case of `CC(C)c1ccccc1OCCNC(=O)N1CCC2(CC1)OCCO2`, the Percent Effect is -2.79%.

Take `CCc1ccc(OCC(=O)N2CCN(CC)CC2)cc1`: the Percent Effect is -0.678%.

Consider `Cc1ccc2c(CC(=O)N(C)CCN(C)C)c(C)[nH]c2c1C`, for which the Percent Effect was -8.21%.

Turning to `Cc1nc(C)c(CC(=O)N2CCCN(CC3CC3)C(C(C)C)C2)c(=O)[nH]1` (stereo not given), the Percent Effect is -7.23%.

For the molecule `COc1ccc(NC(=O)CCN2CC=C(c3cnn(C)c3)CC2)cc1Cl`, the Percent Effect turned out to be 12.5%.

As for `Cc1nc(CC(=O)N2CCCC(N(C)Cc3ccccc3)C2)cs1` (stereo not given), the Percent Effect was 6.8%.

Turning to `Cc1cc(NCCc2c[nH]cn2)nc(-c2cccnc2)n1`, the Percent Effect is 1.96%.
